Assay outcomes (PubChem BioAssay)
PvdQ inh = P. aeruginosa PvdQ acylase inhibition | purified PvdQ acylase, fluorescence plate reader | inhibition, % at 10 µM | actives 0.063% (n = 340,000); in the data active = inhibition above about 30%, passing the limit was not always enough;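 note: 0% = vehicle neutral wells and 100% = reference inhibitor wells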
PHOSPHO1 inh = PHOSPHO1 (human) inhibition; AID 1565; inhibition, % at 13.3 µM; actives 1.1% (n = 290,000); recombinant PHOSPHO1, absorbance phosphatase assay; Q8TCT1; in the data active = inhibition above about 60%
Target sequence (Q8TCT1 whole entry, looked up): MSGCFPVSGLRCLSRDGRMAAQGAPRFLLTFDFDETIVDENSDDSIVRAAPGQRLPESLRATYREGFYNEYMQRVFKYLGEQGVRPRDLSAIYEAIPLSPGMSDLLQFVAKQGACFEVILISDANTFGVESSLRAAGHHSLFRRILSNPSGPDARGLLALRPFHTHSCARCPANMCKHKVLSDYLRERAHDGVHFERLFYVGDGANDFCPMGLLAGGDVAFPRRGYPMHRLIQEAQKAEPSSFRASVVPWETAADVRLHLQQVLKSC
HDAC3 inh = inhibitors of human histone deacetylase 3 | O15379 | recombinant HDAC3, fluorogenic peptide/trypsin coupled, fluorescence | inhibition, % at 8.3 µM | actives 0.15% (n = 320,000) | AID 2718; in the data active = inhibition above about 26%, passing the limit was not always enough
p-CIP stab down = p/CIP protein destabilization | F442A p/CIP-EGFP cells, EGFP fluorescence, 16 h | decrease of EGFP signal, % at 10 µM | actives 0.01% (n = 290,000) | Q05BA5;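 active = EGFP signal decrease of at least 30% at 10 µM or well 3 SD below plate mean, unless failing retest; inactive = the rest, including hits failing retest or dose response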
SUMO Mot1 rescue = SUMOylation pathway inhibition by Mot1-301 growth rescue; growth rescue, % at 18.8 µM; S. cerevisiae Mot1-301 growth rescue, ATP luminescence, 38.5C; percent above DMSO median, 100 means doubled; actives 1% (n = 320,000);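 active = every valid replicate shows activation above 250% relative to neutral control wells; inactive = the rest, any valid replicate at or below 250%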;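 note: OY570 slx delta 5 strain wells were the positive control but not used for scaling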
JMJD2C inh = inhibitors of human GASC-1 (JMJD2C) demethylase; inhibition, % at 2.35 µM; actives 0.069% (n = 330,000); Q9H3R0; GST-JMJD2C(1-420) H3K9me3 demethylation, DELFIA europium;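 active = more than half of a compound's replicate wells show inhibition beyond 50%, single wells judged on their own value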;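 note: signal counts dimethyl H3K9 product captured on neutravidin plate; 0% = median of DMSO wells and 100% = 0.3 times that DMSO median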
An asterisk follows results filed as active; ? = inconclusive; nt = not tested or not shown. This is a sample that favours compounds with a hit; in the whole collection about 2.2% have one here.

SMILES	PvdQ inh	PHOSPHO1 inh	HDAC3 inh	p-CIP stab down	SUMO Mot1 rescue	JMJD2C inh
Brc1ccc(NC(c2ccccc2)c2ccncc2)cc1 (centres undefined)	3.9	28.3	2.6	-8.1	-18.9	-5.2
O=C(O)c1ccc(OCC(O)Cn2c3ccccc3c3ccccc32)cc1 (centres undefined)	0.2	19.5	-4.0	-13.5	6.9	?
NC(=O)c1nn(-c2ccccc2)nc1NC(=O)Cn1nnc(-c2ccccc2)n1	-11.3	-21.6	-8.7	-1.3	-2.6	1.7
Nc1nc2c(s1)COc1ccccc1-2	-8.7	40.7	0.0	-10.6	-5.0	4.6
CSc1ccc(CNc2ccccn2)cc1	13.1	76.4*	-1.2	-1.3	-8.8	-4.2
Cc1nnc(SCC(=O)Nc2ccc(N3CCOCC3)cc2)o1	-7.9	63.2*	8.1	-2.8	-25.4	-8.3
COc1ccc(-n2cc(CNCCCn3ccnc3)c(-c3cccc(F)c3)n2)cc1	-8.5	24.1	-30.5	15.6	208.9	-0.5
N#CCCN(C(=O)COC(=O)CCc1nc2ccccc2c(=O)[nH]1)c1ccccc1F	-15.5	nt	-0.9	nt	5.8	-1.9
Cc1ccc(CN2CCN(C(=O)CC(C)C)CC2)cc1	5.4	44.4	-6.5	4.4	14.8	4.9
CCOC(=O)c1cc2c(ccc3nc(C)c(C)c32)[nH]c1C	-5.3	25.7	1.4	-9.2	4.3	-7.5
Cc1ccc(-c2nn(CCC(=O)NN3CCOCC3)c(=O)c3ccccc23)cc1	nt	37.7	8.8	-10.8	-3.2	-6.6
CCOC(=O)c1sc(NC(=O)/C=C/c2cnn(CC)c2C)c(C(=O)OCC)c1C	-18.7	69.6*	11.2	4.5	-11.2	2.5
CC(C)NC(=O)c1sc2nc3c(c(-c4cccs4)c2c1N)CN(C)CC3	-8.4	63.0*	-6.2	-5.2	-9.3	0.0
Cc1ccccc1C(=O)c1cccn1CC(=O)NCc1cccc(Cl)c1	-4.6	8.9	5.8	-6.6	-16.1	4.3
O=C(CN(c1ccccc1)S(=O)(=O)c1ccccc1)NCCSCc1ccco1	-14.7	71.7*	3.2	-16.1	-9.9	-0.2
CCOC(=O)c1nn(-c2ccccc2)c(=O)c2c(N)scc12	-15.9	24.9	2.1	-20.4	332.1*	-3.2
COCCn1c(SC2CCCCC2=O)nnc1-c1ccncc1 (centres undefined)	-12.6	6.6	0.2	17.2	3.9	1.7
Cc1ccc(NC(=O)c2ccc(=O)[nH]n2)cc1S(=O)(=O)Nc1ccc(SC(F)F)cc1	-4.0	nt	-5.5	nt	1.5	2.7
C=CCn1c(C)cc(C(=O)CSc2n[nH]c(N)n2)c1C	6.2	62.0*	-1.5	-1.6	-0.5	18.4
O=C(CSc1ccccn1)c1ccc(F)cc1	-10.4	58.6	19.7	-2.8	-21.3	-6.6
Nc1cc(-c2ccc(Cl)cc2)nn1-c1ccccc1	-4.5	27.1	-7.4	-5.4	21.2	-32.4
Cn1cc(SCC(=O)Nc2ccc3c(c2)OCO3)c2ccccc21	-6.7	72.3*	0.3	13.6	14.8	-6.6
C/C(=C\c1ccccc1)C(=O)n1nnc2ccccc21	6.5	15.8	28.1*	-5.6	12.6	0.0
Cc1cc(C(=O)CSc2nnc(-c3ccco3)o2)c(C)n1-c1ccc2c(c1)OCCO2	2.1	91.5*	-3.5	-7.8	-7.9	1.0
CCOc1ccccc1-c1n[nH]c(=S)o1	-0.3	99.7*	-10.0	6.7	-4.9	-4.4
SMILES	PvdQ inh	PHOSPHO1 inh	HDAC3 inh	p-CIP stab down	SUMO Mot1 rescue	JMJD2C inh
Cc1ccc(C(=O)NNC(=S)NC(=O)c2ccc(Cl)cc2Cl)cc1	-10.6	76.4*	1.4	0.2	-16.0	78.6
COc1ccccc1C(=O)OCC(=O)NC(C)CCc1ccccc1 (centres undefined)	17.8	15.6	1.1	-1.4	-1.9	-4.5
Clc1ccc(/C=N/Nc2nn[nH]n2)cc1	15.7	-13.3	6.3	-3.3	-3.6	-0.6
Cn1c(SCC(=O)NC2CCCCC2)nnc1-c1ccccc1F	-9.7	14.3	-5.5	2.0	-8.5	-5.9
NNc1nc2c(-c3cccc(C(F)(F)F)c3)nnn2c2ccccc12	-5.8	-2.6	-3.7	-16.9	13.1	3.1
C[C@@H]1CN([C@H](C)CO)C(=O)c2cccc(NC(=O)NC3CCCCC3)c2O[C@@H]1CN(C)C(=O)Nc1ccc(C(F)(F)F)cc1	-4.2	nt	28.4*	nt	-6.9	nt
Cc1cc(-n2cnnn2)cc(C)c1S(=O)(=O)N(C)c1ccccc1	-10.6	6.2	-0.8	0.8	-22.3	9.1
O=C(C(=O)N1CCCCCC1)c1c[nH]c2ccccc12	15.3	-10.7	5.0	7.7	46.8	-6.9
Nn1cc(-c2ccccc2)nc1SCC(=O)NC1CCS(=O)(=O)C1 (centres undefined)	-9.4	87.5*	-0.9	-6.6	282.7	-9.2
Cc1ccccc1C(=O)Nc1nnc(SCC(=O)NCc2ccco2)s1	-5.8	22.6	-3.1	-22.4	-10.1	-3.2
CC(C)C[C@H](NC(=O)[C@H](Cc1ccccc1)n1c(=O)[nH]c2ccccc2c1=O)C(=O)N1CCC[C@H]1C(=O)O	0.6	33.8	-6.3	8.5	2.6	3.4
CCOc1ccccc1NC(=S)NCc1ccco1	-8.0	82.1*	5.0	-7.3	1.3	-0.4
Cn1c(=O)[nH]c(=O)c2c1nc1n2CCN1Cc1ccccc1	-8.9	-3.5	0.5	1.9	-19.8	-18.2
CC(=O)Nc1ccc(C(=O)NC(C)c2ccc(-n3ccnc3)cc2)cc1 (centres undefined)	-11.3	67.6*	4.0	-2.8	0.0	-2.4
COc1ccc(N=C2SC(CC(=O)Nc3ccccc3)C(=O)N2CCc2ccccn2)cc1 (centres undefined)	-2.8	-18.4	-4.0	-5.5	356.4*	-3.2
CC(C)CC(=O)Nc1ccc(C(=O)NNC(=S)NC(=O)C2CCCCC2)cc1	-0.3	93.0*	7.9	-9.4	50.5	-11.3
O=C(CSc1nnc([C@@H]2CCCN2)o1)c1ccc(Cl)cc1	-3.4	73.5*	-1.4	1.6	-8.8	4.8
Oc1c(Br)cc(Br)cc1CNc1ccccn1	-14.1	1.8	-6.6	-1.5	288.2*	7.8
COc1ccc2cc(CCOC3CCCCO3)ncc2c1 (centres undefined)	-1.5	nt	-4.6	nt	-15.6	2.2
Cc1cc2c(cc(C(=O)OC(C(=O)NCc3ccco3)C(C)C)n2C)o1 (centres undefined)	5.5	66.0*	-0.1	6.4	-4.1	9.0
Cc1ccc2c(c1)N(CCC(=O)NC1CCCCC1)C(=O)CO2	-18.4	34.8	1.3	-32.6	282.3	-10.9
Cc1nc2ccc(C(=O)N/N=C/c3ccccc3O)cc2[nH]1	-3.1	20.0	9.0	-5.1	11.2	-23.2
O=C1S/C(=C/c2ccc(N3CCOCC3)o2)C(=O)N1Cc1c(F)cccc1Cl	-0.9	68.6*	-3.5	-18.6	-4.9	-15.3
Nc1nnc(SC2CC(=O)N(c3ccccc3)C2=O)s1 (centres undefined)	-4.7	97.6*	-2.8	-10.3	209.8	56.9*
C=CCSC1=C(C#N)C(c2ccccc2OCC)C(C#N)C(=O)N1 (centres undefined)	-0.7	88.7*	4.8	-7.0	-10.2	2.4
